Results: the supplement of paper PMC9844399
Counter-ions that a name gives are not always drawn.

System: HeLa
Assay: nuclear count per well, robust Z-score vs DMSO; higher = more cells (less toxicity)
Conditions: 10 µM; 6 h
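Further: Hoechst-stained nuclei counted by automated confocal imaging of four fields per well in 384-well plates, with the robust Z-score based on the per-plate DMSO median and robust SD.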

| Structure (SMILES) | nuclear count per well |
| --- | --- |
| C[C@@H]1[C@H](O)[C@@H](C)/C=C/C=C/C=C/C=C/C=C/C=C/C=C/[C@H](O[C@@H]2O[C@H](C)[C@@H](O)[C@H](N)[C@@H]2O)C[C@@H]2O[C@](O)(C[C@@H](O)C[C@@H](O)[C@H](O)CC[C@@H](O)C[C@@H](O)CC(=O)O[C@H]1C)C[C@H](O)[C@H]2C(=O)O [Amphotericin B] | 0.998 |
| CC(CN(C)C)CN1c2ccccc2CCc2ccccc21 (stereo not drawn) [Trimipramine Maleate] | -0.14 |
| CNCCCN1c2ccccc2CCc2ccc(Cl)cc21 | -0.443 |
| COc1cc(CNC(=O)CCCCCCC(C)C)ccc1O [Dihydrocapsaicin] | 1.61 |
| CCN(CC)C(=O)C1(c2ccccc2)CC1CN (stereo not drawn) | -0.371 |
| CC/C=C\C/C=C\C/C=C\C/C=C\C/C=C\CCCCCC(=O)O [Docosapentaenoic acid] | 0.0369 |
| OCc1cc(C(O)CNCCCCCCOCCCCc2ccccc2)ccc1O (stereo not drawn) [Salmeterol] | 0.768 |
| CC(=O)N(O)CCCCCNC(=O)CCC(=O)N(O)CCCCCNC(=O)CCC(=O)N(O)CCCCCN [Deferoxamine mesylate salt] | 2.01 |
| CC1=Nc2ccc(Cl)cc2S(=O)(=O)N1 [Diazoxide] | 0.862 |
| Nc1ncn([C@H]2C[C@H](O)[C@@H](CO)O2)c(=O)n1 [Decitabine] | 0.789 |
| Cn1cc(C2=C(c3cn(CCCSC(=N)N)c4ccccc34)C(=O)NC2=O)c2ccccc21 | -9.17 |
| COCCOC(=O)C1=C(C)NC(C)=C(C(=O)OC(C)C)C1c1cccc([N+](=O)[O-])c1 (stereo not drawn) [Nimodipine] | 0.889 |
| CCCCC[C@H](O)/C=C/[C@H]1C(=O)C[C@H](O)[C@@H]1C/C=C\CCCC(=O)O [Prostaglandin  D2] | -0.144 |
| CC1(C)O[C@@H]2C[C@H]3[C@@H]4C[C@H](F)C5=CC(=O)C=C[C@]5(C)[C@@]4(F)[C@@H](O)C[C@]3(C)[C@]2(C(=O)CO)O1 [Fluocinolone Acetonide] | 1.01 |
| Cc1nnc(NS(=O)(=O)c2ccc(N)cc2)s1 [Sulfamethizole] | 0.495 |
| O=C1Nc2ccccc2/C1=C1/Nc2ccccc2C1=O [Indirubin] | -0.156 |
| CCN(CC)CCCC(C)Nc1ccnc2cc(Cl)ccc12 (stereo not drawn) [Chloroquine] | 1.17 |

| Structure (SMILES) | nuclear count per well |
| --- | --- |
| C=C1C(=O)O[C@H]2[C@H]1CC/C(C)=C/CC[C@@]1(C)O[C@@H]21 [Parthenolide] | -3.34 |
| CN(C)CCCN1c2ccccc2CCc2ccc(Cl)cc21 | 0.587 |
| Cc1cc(CS(=O)(=O)c2ccccc2)cc(OCc2ccc(CN3CCC[C@@H]3CO)cc2)c1 | -0.0923 |
| CCN(CC)CCNC(=O)c1cc(Cl)c(N)cc1OC | -0.369 |
| CN(C/C=C/C#CC(C)(C)C)Cc1cccc2ccccc12 | 0.507 |
| NC[C@H]1O[C@H](O[C@H]2[C@H](O)[C@@H](O[C@H]3O[C@H](CO)[C@@H](O)[C@H](N)[C@H]3O)[C@H](N)C[C@@H]2N)[C@H](N)C[C@@H]1O [Tobramycin] | -0.0705 |
| CC(=O)N[C@@H](CS)C(=O)O [Acetylcysteine] | 0.695 |
| Cc1nc2n(c(=O)c1CCN1CCC(c3noc4cc(F)ccc34)CC1)CCCC2 [Risperidone] | 0.571 |
| CO[C@H]1/C=C/O[C@@]2(C)Oc3c(C)c(O)c4c(O)c(c5c(nc6cc(C)ccn65)c4c3C2=O)NC(=O)/C(C)=C\C=C\[C@H](C)[C@H](O)[C@@H](C)[C@@H](O)[C@@H](C)[C@H](OC(C)=O)[C@@H]1C [Rifaximin] | 0.22 |
| CC1=C(C(=O)O)N2C(=O)[C@@H](NC(=O)[C@H](N)c3ccc(O)cc3)[C@H]2SC1 [Cefadroxil] | 0.308 |
| CC(C)NCC(O)COc1ccc(CCOCC2CC2)cc1 (stereo not drawn) | 0.273 |
| Clc1ccc(-c2nc3sccn3c2/C=N/OCc2ccc(Cl)c(Cl)c2)cc1 | 1.73 |
| Nc1ccn([C@@H]2O[C@H](CO)[C@@H](O)[C@@H]2O)c(=O)n1 [Cytarabine] | -2.12 |
| CCCCCCCCCCCCCCCC(=O)O[C@@H]1[C@@H](O)[C@@H](O)[C@@H]([C@H](NC(=O)[C@@H]2C[C@@H](CCC)CN2C)[C@H](C)Cl)O[C@@H]1SC | -0.35 |
| CC1=C(/C=C/C(C)=C/C=C/C(C)=C/C(=O)O)C(C)(C)CCC1 [All trans retinoic acid] | -0.749 |
| CCCc1nc(C)c2c(=O)nc(-c3cc(S(=O)(=O)N4CCN(CC)CC4)ccc3OCC)[nH]n12 [Vardenafil] | -0.564 |
